Screening data: PubChem, The Scripps Research Institute Molecular Screening Center
Compounds with a hit are over-represented: about 2.3% of the library has one in this group of screens.
CHO-K1 Ca PAM: nonselective calcium activators in parental CHO-K1 cells, primary screen, counter-screen for M1 PAM project, cell-based, Fluo-8 calcium fluorescence, full deck, 1536-well; activation, % at 3 µM; ATP EC20; 0% at ATP EC20, 100% at ATP max; actives 0.02% (n = 360,000); AID 602247, 2012;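 active = activation above the run cutoff, the mean activation of all test compounds plus 3 SD, cut at about 40% in these data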;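 note: peak over basal fluorescence ratio in a 140 s read after ATP addition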
M1 antag: human M1 muscarinic receptor antagonists, primary screen, CHO-K1 cells, Fluo-8 calcium fluorescence, 1536-well | CHO-K1 hM1, ACh EC80 antagonist | inhibition, % at 3 µM | actives 1.3% (n = 360,000);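 active = percent inhibition above its own plate's cutoff, namely the mean of that plate's compound wells plus 3 SD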;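 note: peak over basal fluorescence ratio during 140 s after agonist addition; 0% = ACh EC80 plus DMSO and 100% = DMSO alone without agonist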
Target sequence (P11229 whole entry, looked up): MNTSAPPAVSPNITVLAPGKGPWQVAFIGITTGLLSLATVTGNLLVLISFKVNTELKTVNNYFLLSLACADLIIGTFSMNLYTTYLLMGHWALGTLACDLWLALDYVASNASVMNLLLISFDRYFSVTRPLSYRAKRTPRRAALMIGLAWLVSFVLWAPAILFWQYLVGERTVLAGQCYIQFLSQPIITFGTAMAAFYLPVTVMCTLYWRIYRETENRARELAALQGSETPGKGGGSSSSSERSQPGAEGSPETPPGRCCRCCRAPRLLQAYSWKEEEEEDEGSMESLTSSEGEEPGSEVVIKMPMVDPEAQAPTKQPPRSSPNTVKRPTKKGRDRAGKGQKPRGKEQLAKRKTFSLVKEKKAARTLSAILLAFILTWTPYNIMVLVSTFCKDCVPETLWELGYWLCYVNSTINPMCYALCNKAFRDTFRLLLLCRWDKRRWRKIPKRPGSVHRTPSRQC
M1 ag: human M1 muscarinic receptor agonists, primary screen, Fluo-8 calcium fluorescence, CHO-K1 cells, HTS. Muscarinic acetylcholine receptor M1 (Homo sapiens), P11229. AID 588814, 2011. CHO-K1 hM1, agonist mode; 0% DMSO, 100% acetylcholine EC100. actives 0.33% (n = 360,000). activation, % at 3 µM;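 active = activation above the run's mean compound activation plus 3 SD, cut at about 16% in these data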;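 note: peak over basal fluorescence ratio within a 140 s kinetic read after compound addition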
M1 ag parental: counter-screen for M1 agonists: effect in parental CHO-K1 cells; Fluo-8 calcium fluorescence; scaled to maximal ATP response, vehicle zero; activation, % at 3 µM; actives 0.48% (n = 360,000); in the data active = activation above about 15%;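 note: untransfected CHO-K1 host cells lacking M1 receptor as counterscreen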
M1 PAM: human M1 muscarinic receptor positive allosteric modulators, primary screen, CHO-K1 cells, Fluo-8 calcium fluorescence, 1536-well; actives 0.088% (n = 360,000); CHO-K1 hM1, ACh EC20; 0% = ACh EC20, 100% = maximal ACh; Muscarinic acetylcholine receptor M1 (Homo sapiens), P11229; activation, % at 3 µM; in the data active = activation above about 19%, passing the limit was not always enough
CHO-K1 Ca antag: counter-screen for M1 antagonists: effect in parental CHO-K1 cells. actives 0.6% (n = 360,000). AID 602250. ATP-induced calcium, Fluo-8 fluorescence. inhibition, % at 3 µM;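 active = inhibition above a per-plate cutoff, the plate's mean sample inhibition plus 3 SD, cut at about 24% in these data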;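 note: 0% = DMSO plus EC80 ATP and 100% = DMSO alone without ATP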
The depositor's hits bear a star; / = not tested or not shown.

SMILES	CHO-K1 Ca PAM	M1 antag	M1 ag	M1 ag parental	M1 PAM	CHO-K1 Ca antag
CCN1C(=O)c2cccc3c(Cl)ccc(c23)C1=O	27	-5	-6	2	6	-14
COc1ccc(-[n+]2c(C)cc(/C=C3\Sc4ccccc4N3C)cc2C)cc1	-10	81*	12	21*	-26	40*
O=C(Nc1ccccc1)Nc1ccc2snnc2c1	5	20	9	14	-9	21
COc1cc(SC)ccc1C(=O)N1CCN(Cc2ccc3c(c2)OCO3)CC1	8	-10	-5	2	5	-8
Cc1csc(=O)n1CCC(=O)OCC(=O)NNC(=O)c1ccc(Cl)cc1	-24	-9	3	0	16	-3
COCCN1C(=O)CCC1(C)C(=O)Nc1c(C)cccc1C (stereo not drawn)	-9	21	11	0	1	26*
CC1CCCN(c2ccc(C(=O)OCn3nnc4ccccc4c3=O)cc2[N+](=O)[O-])C1 (stereo not drawn)	20	6	-8	0	-6	-10
CC(c1ccccc1)C1OCC(C[N+]2(C)CCCCC2)O1 (stereo not drawn)	17	99*	-6	0	-23	-13
CN(c1ccc(F)cc1)S(=O)(=O)c1ccc(Cl)c(C(=O)Nc2ccc3c(c2)CCC3)c1	-5	12	-4	1	-7	-1
COc1ccc(Cn2c(C)nc([N+](=O)[O-])c2SCC(=O)O)cc1[N+](=O)[O-]	14	1	-5	0	2	-12
CCOCc1nnc(NC(=O)c2ccco2)s1	3	2	-1	0	6	-8
Cc1nc2sc3c(=O)[nH]nnc3c2c(C)c1Br	11	-4	1	0	10	-3
O=C(Nc1ccc([N+](=O)[O-])cc1)Nc1nc(-c2ccc(Cl)s2)cs1	-4	8	6	10	-10	34*
O=C(NCc1ccccn1)[C@H]1C[C@@H]1[C@H](NP(=O)(c1ccccc1)c1ccccc1)c1ccccc1	17	-6	3	1	21	-12
CC(=O)c1cccc(NC(=O)C(C)OC(=O)CCN=C2NS(=O)(=O)c3ccccc32)c1 (stereo not drawn)	13	-16	-1	1	6	-5
COc1ccc(-c2cc(=O)oc3cc(OCC(=O)NCC4CCC(C(=O)O)CC4)ccc23)cc1 (stereo not drawn)	18	-12	-4	1	3	-3
Cc1ccccc1C(=O)NNS(=O)(=O)c1ccc(F)cc1	-5	-16	-1	0	14	24*
CC(C)(C)N(Cc1ccccc1)C(=O)COC(=O)CSc1ccc([N+](=O)[O-])cc1	4	7	-3	1	2	-7
COc1cc2cc(CCCOC(=O)c3ccc(C#N)cc3)oc(=O)c2cc1OC	19	20	-4	0	-10	-7
Cc1cc(O)ccc1NC(=O)CCN1C(=O)c2ccc([N+](=O)[O-])cc2C1=O	12	2	-3	1	28*	-5
CCC(=O)N(Cc1cc(=O)[nH]c2ccccc12)c1ccccc1C	-31	-6	-2	-1	10	55*
O=C1N/C(=N\S(=O)(=O)c2ccccc2)S/C1=C\c1cc([N+](=O)[O-])ccc1O	-6	18	32*	19*	-25	4
COc1ccc(N2CCN(C(=O)Oc3ccc([N+](=O)[O-])cc3)CC2)cc1	11	/	/	7	/	0
COCCN1CCC(CO)C1 (stereo not drawn)	18	-22	-1	1	13	-12
Nc1nc(N2CCN(c3ccccn3)CC2)nc2ccccc12	-23	36*	-9	1	-29	7
SMILES	CHO-K1 Ca PAM	M1 antag	M1 ag	M1 ag parental	M1 PAM	CHO-K1 Ca antag
O=C(CCC1CCCN(C2C3CC4CC(C3)CC2C4)C1)NCc1ccc(F)c(F)c1 (stereo not drawn)	12	43*	-5	0	-18	-5
CCOc1ccc(C(=O)NC2CC3CCCC(C2)N3Cc2ccccc2)cc1 (stereo not drawn)	-12	38*	-10	0	-22	-3
c1ccc(CNc2nc(NCc3cccs3)nc3ccsc23)cc1	11	25	14	16*	-21	14
CC(OC(=O)c1ccc([N+](=O)[O-])o1)C(=O)Nc1nc(-c2ccc(F)c(F)c2)cs1 (stereo not drawn)	-12	14	-4	7	-14	3
O=C(N/N=C/c1cc(Br)cc(Br)c1O)c1cccc(N2CCCC2=O)c1	1	-2	-9	-1	9	34*
Cc1ccc(NC(=O)c2ccccc2NS(=O)(=O)c2ccc(Cl)s2)cc1S(=O)(=O)N1CCOCC1	0	18	-1	16*	-9	22
Cc1nc([N+](=O)[O-])c(SCC(O)CCl)n1Cc1ccc(Cl)cc1 (stereo not drawn)	13	13	-3	23*	-6	15
COc1ccc(OCCNC(=O)c2cccc(Oc3ccc(C(F)(F)F)cc3[N+](=O)[O-])c2)cc1	-15	6	-6	0	-10	25*
CC(CCc1ccc(O)cc1)NCc1ccc(Br)cc1 (stereo not drawn)	11	32*	-8	4	-24	-11
CC(CNC(=O)c1ccc(NC2=NC3CS(=O)(=O)CC3S2)cc1)c1ccccc1 (stereo not drawn)	18	-14	-2	1	8	-7
CCn1c(SCC(=O)NNC(=S)Nc2ccc(C)cc2)nnc1-c1ccc(Cl)cc1	27	-12	-6	16*	11	-5
CCCC(=O)OCC(=O)Nc1ccc([N+](=O)[O-])cc1C#N	-16	-12	2	0	18	26*
Nc1nc(NCCCN2CCOCC2)nc(NCc2ccccc2)c1[N+](=O)[O-]	17	66*	-6	2	-27	-1
CCOC(=O)N1CCC(NC(=O)c2oc3c(F)cccc3c2C)CC1	11	-2	-5	1	5	-19
Fc1ccccc1C1c2[nH]c3ccccc3c2CCN1CCCn1cccn1 (stereo not drawn)	6	38*	-8	0	-22	-8
COc1cccc(-c2ccc(NC(=O)C3CCCN(Cc4cnc(C)n4C)C3)cc2)c1 (stereo not drawn)	16	28	-4	6	-18	-6
O=C(CSc1nc2c(c(=O)[nH]1)CCC2)Nc1cccc(Cl)c1	9	-12	17*	0	15	-1
Cc1cc(NC(=O)CSCC(=O)Nc2cccc(S(=O)(=O)N3CCCCCC3)c2)no1	-4	-9	-1	9	9	8
